# In PubChem BioAssay (NCATS):
# Records with an inconclusive call do not appear. A call without a number means that no potency is given here. The source made the active and inactive calls. Calls follow the shape of the dose curve; as a rule, active = well fitted activation curve with a large enough effect in the repeat runs; inconclusive = weak or mixed curves; inactive = flat fitted curve, though single readings scatter.
# Experiment: qHTS assay for small molecule agonists of the antioxidant response element (ARE) signaling pathway measured by Nrf2-dependant transcriptional activity (AID 720636)
# Details: ARE-luc HepG2, Nrf2 luciferase reporter, 16 h; series mostly up to 92.4 µM
# Source text: National Center for Advancing Translational Sciences [NCATS] NIH Chemical Genomics Center [NCGC] U.S. Environmental Protection Agency [EPA] National Institutes of Environmental Health Sciences [NIEHS] National Toxicology Program [NTP] Assay Overview: The antioxidant response element (ARE) signaling pathway plays an important role in the cellular anti-oxidant defense. Exposure to stressors which are exogenous like ionizing radiations, chemicals, U-V light, and endogenous like cell signaling, metabolic processes or inflammation, reactive oxygen species (ROS), can induce oxidative stress in the cells. Oxidative stress has been implicated in the pathogenesis of a variety of diseases ranging from cancer to neurodegeneration. ARE-luc HepG2 cell line (Simmons et al., Current Chemical Genomics, 5:1-12, 2011) has been used for identifying the chemicals that induce oxidative stress. The cell line has an Nrf2-responsive luciferase reporter gene that has been engineered to measure Nrf2-dependant transcriptional activity.
# Assay Protocol Summary: For measuring ARE induction; 2,000 ARE-luc HepG2 cells in 5 uL of assay medium containing 1% dialyzed FBS per well were dispensed into white wall/solid bottom 1536-well plates using a Flying Reagent Dispenser (FRD) (Aurora Discovery). The assay plates were incubated for 6 hr at 37 C to allow cell attachment to the well bottom, followed by the transfer of 23 nL compound or DMSO vehicle by a pin tool (Kalypsys). The plates were incubated for 16 hr at 37 C and 5% CO2, followed by the addition of 5 uL of ONE-GloTM luciferase reagent (Promega) into each well using FRD. After 30 min room temperature incubation, plates were read on a ViewLux plate reader (PerkinElmer).
# Potency is read from the fitted curve at half-maximal effect.
row,SMILES,Potency
1,CCCNC(=O)NS(=O)(=O)c1ccc(Cl)cc1,inactive
2,O=c1cc(-c2ccccc2)oc2cc(O)cc(O)c12,13.7 µM (active)
3,CC(=O)c1ccc(S(=O)(=O)NC(=O)NC2CCCCC2)cc1,inactive
4,CCn1cc(C(=O)O)c(=O)c2ccc(C)nc21,inactive
5,CC(=O)O[C@]1(C(C)=O)CC[C@H]2[C@@H]3C=C(Cl)C4=CC(=O)[C@@H]5C[C@@H]5[C@]4(C)[C@H]3CC[C@@]21C,inactive
6,O=C1NC(=O)C(c2ccccc2)(c2ccccc2)N1,inactive
7,CN(C)CCC(c1ccccc1)c1ccccn1 (centres undefined),inactive
8,O=C(O)c1cc(O)c2c(c1)C(=O)c1cccc(O)c1C2=O,inactive
9,CC1=C(/C=C/C(C)=C/C=C/C(C)=C/C(=O)Nc2ccc(O)cc2)C(C)(C)CCC1,inactive
10,O=c1[nH]cnc2c1ncn2[C@H]1CC[C@@H](CO)O1,inactive
11,O=C(O)Cc1cccc2ccccc12,inactive
12,CCCCC1C(=O)N(c2ccccc2)N(c2ccccc2)C1=O,inactive
13,CC(=O)N[C@@H](CS)C(=O)O,inactive
14,CC/C(=C(\c1ccccc1)c1ccc(OCCN(C)C)cc1)c1ccccc1,inactive
